Laboratory results published in publication PMC8769072, “Proteome‐scale mapping of binding sites in the unstructured regions of the human proteome” (Molecular Systems Biology, 2022).

Sequence of TNKS 174-649, O95271 (O95271 174-649): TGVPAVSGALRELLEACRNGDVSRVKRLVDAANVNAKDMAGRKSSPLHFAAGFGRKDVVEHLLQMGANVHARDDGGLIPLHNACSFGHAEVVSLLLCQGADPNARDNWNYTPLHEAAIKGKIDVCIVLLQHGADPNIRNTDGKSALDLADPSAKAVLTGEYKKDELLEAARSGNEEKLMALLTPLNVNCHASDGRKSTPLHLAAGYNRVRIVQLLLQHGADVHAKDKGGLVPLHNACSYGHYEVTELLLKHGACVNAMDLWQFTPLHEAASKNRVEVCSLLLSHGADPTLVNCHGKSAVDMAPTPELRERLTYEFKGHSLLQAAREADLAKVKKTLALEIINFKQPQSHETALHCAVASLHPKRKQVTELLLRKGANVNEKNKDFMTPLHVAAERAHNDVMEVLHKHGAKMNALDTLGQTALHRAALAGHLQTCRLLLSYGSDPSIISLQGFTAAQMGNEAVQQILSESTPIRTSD
Sequence of PEX14 16-84, O75381 (O75381 16-84): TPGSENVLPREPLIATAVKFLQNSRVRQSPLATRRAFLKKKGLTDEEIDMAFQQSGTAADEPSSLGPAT
Sequence of TLN1 309-401, Q9Y490 (Q9Y490 309-401): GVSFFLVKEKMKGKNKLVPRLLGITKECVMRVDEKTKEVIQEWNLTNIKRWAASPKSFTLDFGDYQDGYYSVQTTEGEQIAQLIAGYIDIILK
Sequence of SUMO1 1-101, P63165 (P63165 whole entry): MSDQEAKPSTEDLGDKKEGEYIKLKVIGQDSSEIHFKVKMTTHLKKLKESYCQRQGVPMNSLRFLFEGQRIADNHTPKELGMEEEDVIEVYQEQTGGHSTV
Sequence of SIN3A 295-383, Q96ST3 (Q96ST3 295-383): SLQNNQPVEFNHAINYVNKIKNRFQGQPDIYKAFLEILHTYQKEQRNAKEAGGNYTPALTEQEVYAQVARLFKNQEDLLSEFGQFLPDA

LWEDLLHAAEAHSSAT [PHTF2, Q8N3S3]
selected by phage display (SIN3A 295-383, Q96ST3): confidence 2 (active)

RMEKLEGYWGEAQSLA [PPP1R9B, Q96SB3]
selected by phage display (PEX14 16-84, O75381): confidence 3 (active)

PPPSPEDLAELWGHGV [CHTF18, Q8WVB6]
selected by phage display (PEX14 16-84, O75381): confidence 3 (active)

EMEKNWQELLHETKQR [SYCE3, A1L190]
selected by phage display (PEX14 16-84, O75381): confidence 2 (active)

DDDEPIFVGEISSSKP [ZNF280D, Q6N043]
selected by phage display (SUMO1 1-101, P63165): confidence 2 (active)

DGVARTPPVGMSGQVA [KIF26A, Q9ULI4]
selected by phage display (TNKS 174-649, O95271): confidence 3 (active)

STPLPEPHIDLELVWR [C9orf131, Q5VYM1]
selected by phage display (PEX14 16-84, O75381): confidence 2 (active)

LNSYEAEWDMVNTVSF [TBC1D15, Q8TC07]
selected by phage display (PEX14 16-84, O75381): confidence 2 (active)

VKDLEEHWQRHLARTT [EVI5, O60447]
selected by phage display (PEX14 16-84, O75381): confidence 3 (active)

LTEREWADEWKHLDHA [CBFA2T2, O43439]
selected by phage display (PEX14 16-84, O75381): confidence 4 (active)

IEALLEAGQARDAQDV [RRBP1, Q9P2E9]
selected by phage display (SIN3A 295-383, Q96ST3): confidence 2 (active)

AGSQAQELAEAWEGAR [RIMBP3, Q9UFD9]
selected by phage display (PEX14 16-84, O75381): confidence 2 (active)

SATVPDQEELGEVWQR [HECW2, Q9P2P5]
selected by phage display (PEX14 16-84, O75381): confidence 3 (active)

ELEEEWLKEAGLSNLF [ARHGAP18, Q8N392]
selected by phage display (PEX14 16-84, O75381): confidence 2 (active)

VEVIDLTIESSSDEED [PIAS3, Q9Y6X2]
selected by phage display (SUMO1 1-101, P63165): confidence 4 (active)

EEEDDVVFVSSKPGSP [TTF2, Q9UNY4]
selected by phage display (SUMO1 1-101, P63165): confidence 2 (active)

DFSSLLHALSFEQILQ [DENND2D, Q9H6A0]
selected by phage display (SIN3A 295-383, Q96ST3): confidence 2 (active)

WTFSPLTETEMQITAV [PRUNE2, Q8WUY3]
selected by phage display (TLN1 309-401, Q9Y490): confidence 2 (active)

AGGDLAGLLEALSDMG [NFKB2, Q00653]
selected by phage display (SIN3A 295-383, Q96ST3): confidence 2 (active)

DDDDVVFIESIQPPSI [ZMYM5, Q9UJ78]
selected by phage display (SUMO1 1-101, P63165): confidence 3 (active)

EVQTENHAPWSISDYF [AGGF1, Q8N302]
selected by phage display (PEX14 16-84, O75381): confidence 2 (active)

DSHVSLETEWGQYWDE [ARHGAP27, Q6ZUM4]
selected by phage display (PEX14 16-84, O75381): confidence 3 (active)

SPAEVVDLTLDEDSRR [C18orf25, Q96B23]
selected by phage display (SUMO1 1-101, P63165): confidence 4 (active)

GIQYIDLSSDSEDVVS [SMARCAD1, Q9H4L7]
selected by phage display (SUMO1 1-101, P63165): confidence 4 (active)

SGTAGAALLALLAALA [EGFR, P00533]
selected by phage display (SIN3A 295-383, Q96ST3): confidence 2 (active)

GLYPIIWQYPNGTHAY [JMJD1C, Q15652]
selected by phage display (TLN1 309-401, Q9Y490): confidence 2 (active)

VLMESLKSIWSSSMMH [SMG7, Q92540]
selected by phage display (PEX14 16-84, O75381): confidence 3 (active)

SQSDDGPIMWVRPGEQ [RSBN1, Q5VWQ0]
selected by phage display (TLN1 309-401, Q9Y490): confidence 2 (active)

LSTGYLQIAERREPIG [DTNBP1, Q96EV8]
selected by phage display (TNKS 174-649, O95271): confidence 4 (active)

ELHHIWQSQQRLQPVA [IRF5, Q13568]
selected by phage display (PEX14 16-84, O75381): confidence 3 (active)

GAAASLSEAWLRAGEG [SPIDR, Q14159]
selected by phage display (PEX14 16-84, O75381): confidence 2 (active)

AEVVDLTVDEDEPTVV [RNF111, Q6ZNA4]
selected by phage display (SUMO1 1-101, P63165): confidence 2 (active)

SEQNKLGELWEEMALS [GPATCH2L, Q9NWQ4]
selected by phage display (PEX14 16-84, O75381): confidence 3 (active)

DAEERGEQALQDAWQK [KRT77, Q7Z794]
selected by phage display (PEX14 16-84, O75381): confidence 2 (active)

DEIVDLTAESLEPVVV [RNF4, P78317]
selected by phage display (SUMO1 1-101, P63165): confidence 2 (active)

ALENRVAVLENQNKTL [CREB1, P16220]
selected by phage display (SUMO1 1-101, P63165): confidence 2 (active)

QWVTSPLHSPTLKDAH [ARHGAP31, Q2M1Z3]
selected by phage display (TLN1 309-401, Q9Y490): confidence 4 (active)

TTGGGWVISRIFDSGY [FMO1, Q01740]
selected by phage display (TLN1 309-401, Q9Y490): confidence 4 (active)

QLQEAWLAEAQVPDDE [ETV5, P41161]
selected by phage display (PEX14 16-84, O75381): confidence 3 (active)

AVVWIDSTLHQPMFLL [OR52W1, Q6IF63]
selected by phage display (TLN1 309-401, Q9Y490): confidence 2 (active)

GHPELSEAELQQLYAS [ZFHX4, Q86UP3]
selected by phage display (PEX14 16-84, O75381): confidence 2 (active)

AHLWFDNQIFVADTSE [ATP12A, P54707]
selected by phage display (TLN1 309-401, Q9Y490): confidence 3 (active)

DLSEAWMQANYDPLSD [ELOA2, Q8IYF1]
selected by phage display (PEX14 16-84, O75381): confidence 3 (active)

PGADVVDLTLDSSSSS [PIAS4, Q8N2W9]
selected by phage display (SUMO1 1-101, P63165): confidence 2 (active)

EEESMFFSNPLFLASP [PSD4, Q8NDX1]
selected by phage display (TLN1 309-401, Q9Y490): confidence 2 (active)

ALPSTWIENKLYGMSD [RET, P07949]
selected by phage display (TLN1 309-401, Q9Y490): confidence 4 (active)

LSGEHAYLQSSWNLLD [CACNA1H, O95180]
selected by phage display (PEX14 16-84, O75381): confidence 2 (active)

SLPEGLDMERRWGQVS [NR3C2, P08235]
selected by phage display (PEX14 16-84, O75381): confidence 2 (active)

MAFSELLDLVGGLGRF [SLC22A12, Q96S37]
selected by phage display (SIN3A 295-383, Q96ST3): confidence 2 (active)

GGLEGWWLASLHGRQG [NEDD9, Q14511]
selected by phage display (PEX14 16-84, O75381): confidence 4 (active)

WEEEFGREMRRQLWLE [FAM186B, Q8IYM0]
selected by phage display (PEX14 16-84, O75381): confidence 2 (active)

PGSLREDPLGEAQPQI [INPP5K, Q9BT40]
selected by phage display (TNKS 174-649, O95271): confidence 4 (active)

LQALLAATSTAGSQDI [SNTA1, Q13424]
selected by phage display (SIN3A 295-383, Q96ST3): confidence 2 (active)

RMDEAWEQSRAPGPVH [RIMBP2, O15034]
selected by phage display (PEX14 16-84, O75381): confidence 2 (active)

DPNDQVAMGRQWLAIQ [AATF, Q9NY61]
selected by phage display (PEX14 16-84, O75381): confidence 3 (active)

DMQLLWEKAVQQHQHG [SUGP1, Q8IWZ8]
selected by phage display (PEX14 16-84, O75381): confidence 2 (active)

DLIFTDSKLYIPLEYR [TPTE, P56180]
selected by phage display (TLN1 309-401, Q9Y490): confidence 4 (active)

EDLKWLWYENRIYVLG [NEMP2, A6NFY4]
selected by phage display (TLN1 309-401, Q9Y490): confidence 2 (active)

MAAVWQQVLAVDARYN [WDR13, Q9H1Z4]
selected by phage display (PEX14 16-84, O75381): confidence 3 (active)

QGLLHEAGSTDDRIVV [SPNS1, Q9H2V7]
selected by phage display (TNKS 174-649, O95271): confidence 2 (active)

KLEHTWKALVHDGDTV [PIP5K1C, O60331]
selected by phage display (PEX14 16-84, O75381): confidence 3 (active)

GDWLTMLREASDEIVA [WWC2, Q6AWC2]
selected by phage display (SIN3A 295-383, Q96ST3): confidence 2 (active)
